Hits are enriched below; roughly 31% of the tested compounds scored in any of these assays.
PLAP activator – PLAP enzyme activators, biochemical, luminescence, HTS. activation fold at 20 µM. Alkaline phosphatase, placental type (Homo sapiens), P05187. purified PLAP enzyme, luminescent substrate read-out; stronger effect = higher value. 96,000 tested, 1.2% active; in the data active means activation fold above about 2
CYP2C9 act – human CYP2C9 activators, primary screen, biochemical, luminescence. Cytochrome P450 2C9 (Homo sapiens), P11712. recombinant CYP2C9, luciferin-H conversion; stronger effect = higher value; factor 1 = untreated enzyme, 0 = blocked. activation factor at 5 µM. 96,000 tested, 1.4% active. AID 1024, 2008;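 active means activation factor of 2 or more for CYP2C9 at a 5 µM dose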;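 further: 0 = sulfaphenazole-blocked wells and 1 = vehicle-only wells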
CYP2C19 inh – blockers of cytochrome P450 2C19 activity – biochemical, luminescence, ADME assay, primary screen. CYP2C19 Supersomes, luciferin-H EGE luminescence, 30 min. inhibition, % at 5 µM. 96,000 tested, 21% active;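 active means CYP2C19 inhibition above a set limit at 5 µM in the primary screen, cut at about 50% in these data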;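 further: plate controls were negative control wells for no effect and 2.5 mM tranylcypromine positive control for full effect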
Target sequence (P33261 whole entry, looked up): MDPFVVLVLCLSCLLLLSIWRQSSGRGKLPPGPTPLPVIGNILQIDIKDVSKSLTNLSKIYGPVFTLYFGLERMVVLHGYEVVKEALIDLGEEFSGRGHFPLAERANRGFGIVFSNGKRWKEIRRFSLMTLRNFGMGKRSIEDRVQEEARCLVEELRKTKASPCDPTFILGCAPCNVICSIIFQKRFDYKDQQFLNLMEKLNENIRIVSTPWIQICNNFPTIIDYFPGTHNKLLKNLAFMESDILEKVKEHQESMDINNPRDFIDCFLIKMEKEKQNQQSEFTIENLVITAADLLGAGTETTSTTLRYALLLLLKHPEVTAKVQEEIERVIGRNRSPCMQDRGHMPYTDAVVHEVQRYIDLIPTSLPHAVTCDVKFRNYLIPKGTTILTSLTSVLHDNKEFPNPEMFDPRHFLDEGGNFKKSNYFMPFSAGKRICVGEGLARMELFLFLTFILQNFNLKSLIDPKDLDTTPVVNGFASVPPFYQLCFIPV
CYP2C19 activ – human CYP2C19 activators, primary screen, biochemical, luminescence | recombinant CYP2C19, luciferin-H EGE luminescence; stronger effect = higher value; 0 = fully inhibited enzyme, 1 = untreated enzyme | Cytochrome P450 2C19 (Homo sapiens), P33261 | activation factor at 5 µM | 96,000 tested, under 10 active;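 active means activation factor of at least 2 at 5 µM in the primary screen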;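 further: 0 = wells with 2.5 mM tranylcypromine and 1 = vehicle-only wells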
CYP2C9 inh – blockers of cytochrome P450 2C9 activity – biochemical, luminescence, ADME assay, primary screen; P11712; CYP2C9 Supersomes, luciferin-H conversion; inhibition, % at 5 µM; 96,000 tested, 20% active; AID 777, 2007;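 active means blocking of liver enzyme CYP2C9 beyond about 50% at 5 µM, limit read from the data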
Starred values were filed as active, the others as inactive.

SMILES	PLAP activator	CYP2C9 act	CYP2C19 inh	CYP2C19 activ	CYP2C9 inh
N#CCCCSc1nnc(CSc2nc3ccccc3s2)n1-c1ccccc1	1.5	0.5	37.5	0.6	46.5
N#Cc1cc2c(=O)n3ccccc3nc2n(CCCn2ccnc2)c1=N	1.2	0.2	70.7*	0.3	77.6*
C=CCNC1=C(Cl)C(=O)N(c2ccccc2Cl)C1=O	0.9	0.7	68.1*	0.3	26.5
C=CCN(CC=C)S(=O)(=O)c1ccc(NC(=S)NC(=O)Cc2ccc(OC)cc2)cc1	0.6	0.3	42.9	0.6	72.3*
N#CC(c1ccc(Cl)cc1)c1nc2ccccc2nc1C(F)(F)F (stereo not given)	1	0.7	52.0*	0.5	26.4
Brc1ccc2nc(CSc3ncn[nH]3)cn2c1	2.8*	1.1	52.3*	0.5	-9.7
Cc1nn(C)c(C)c1S(=O)(=O)N1CCC(C(=O)NCC2COc3ccccc3O2)CC1 (stereo not given)	1.3	1.6	11.5	0.9	-57.6
COC(=O)c1cccc2c1-c1ccccc1/C2=N/O	1.4	0.2	58.8*	0.4	84.5*
COCCSc1nnc(-c2cnccn2)o1	0.9	0.8	-5.1	1.1	16.7
COc1ccc2nc(SCC(=O)/C(C#N)=C(\C)N)[nH]c2c1	0.9	0.8	33.3	0.7	15.0
COc1ccc(OC)c(S(=O)(=O)N(C)CC(=O)Nc2ccc3c(c2)OCO3)c1	0.8	0.1	82.8*	0.2	86.7*
CCOc1ncccc1C(=O)NCC1COc2ccccc2O1 (stereo not given)	1.8	0.1	87.7*	0.1	88.4*
CC(C)OC(=O)[C@H]1[C@H](c2ccc(Cl)cc2)[C@@](C#N)(C(N)=O)[C@@H]2C=CC(C(N)=O)=CN21	1.1	1	25.0	0.8	-3.1
O=C1CC(c2ccc(F)cc2)Cc2nc(N3CCOCC3)ncc21 (stereo not given)	1.2	0.8	77.2*	0.2	25.0
Cc1ccc(OCc2nc(-c3ccccn3)no2)c(Br)c1	1.6	0.7	83.5*	0.2	30.7
Cc1ccc2c(c1)[nH]c1c(=O)n(Cc3ccccn3)cnc12	0.8	0.9	21.3	0.8	8.9
Cc1ccc(CCNC(=O)CN2C(=O)COc3ccccc32)cc1	0.9	0.4	89.1*	0.1	59.4*
COc1cc(/C=C2/C(=O)N=C(N)N2C)cc(OC)c1OC	1.6	0.9	6.7	0.9	5.1
Cc1ccc(S(=O)c2ccc(C)cc2)cc1	0.8	1	31.6	0.7	1.7
COc1ccc(C(C)(C)C)cc1NC(=O)COC(=O)c1cnc(C)cn1	1.1	0.7	12.4	0.9	27.3
O=C(NC1CCCc2ccccc21)C1CCC(CNc2c(N3CCOCC3)c(=O)c2=O)CC1 (stereo not given)	1.3	1.1	-18.1	1.2	-5.3
O=C(NCC12CC3CC(CC(C3)C1)C2)c1nn2c(c1Cl)NC(c1ccco1)CC2C(F)(F)F (stereo not given)	1.1	1.1	-1.2	1	-6.9
CCOc1ccc(-c2nc(CSCC(=O)N3CCN(c4cccc(OC)c4)CC3)c(C)o2)cc1	1.8	0.1	83.4*	0.2	94.2*
COc1ccc(CNC(=O)CCc2nc(-c3ccccc3F)no2)c(OC)c1	0.9	0.4	74.1*	0.3	57.1*
O=C(NCCCn1ccnc1)c1cc(-c2ccc3c(c2)OCO3)on1	0.8	0.5	65.6*	0.3	45.5
COCCNC(=O)C1c2ccccc2C(=O)N(CCOC)C1c1ccc(F)cc1 (stereo not given)	1.1	1.1	-15.6	1.2	-10.0
CCOC(=O)Cc1csc(NC(=O)c2ccc(Cl)nc2)n1	1	0.8	16.7	0.8	18.1
O=C(NC1CCSC1=O)c1cccc(C(=O)NC2CCSC2=O)c1 (stereo not given)	1.3	0.9	5.5	0.9	5.4
Cc1cc(S(=O)(=O)NCCN2CCOCC2)c(C)s1	1.3	1.1	33.8	0.7	-9.5

Compound activity deposited in PubChem by Sanford-Burnham Center for Chemical Genomics.
